Assay results taken from PubChem BioAssay (NCI).
Compounds without any hit were thinned out: in the full panel of roughly 79,000, 15% have a hit. Calls of active or inactive are those of the source. Rule as the data show it: active = growth inhibition above about 70%; inactive = the rest.

Experiment: NCI Yeast Anticancer Drug Screen. Data for the cln2 rad14 strain (AID 165);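 also: 0% = growth equal to vehicle treated cultures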
Conditions: S. cerevisiae cln2 rad14 strain, at 50.0 µM, stronger effect = higher value
Description: Growth inhibition of yeast strains with defined genetic alterations is measured as a screen for potential anti-cancer activity. Selected strains with alterations in DNA damage repair or cell cycle control were exposed to compounds and growth inhibition was measured relative to vehicle treated controls. The strain used in this assay is cln2 rad14

SMILES | growth inhibition
NC(=O)CCC(N)=O | -5.4% (inactive)
c1ccc(C2c3ccccc3-c3ncnc(N4CCCCC4)c32)cc1 (stereo not given) | 15.1% (inactive)
O=C(CCCc1ccccn1)c1ccccc1 | 5.35% (inactive)
CCCCCCCCCCCCCCCCc1c(C(=O)OC)nc(NN)[nH]c1=O | -2.85% (inactive)
CCC[CH2][Sn]([CH2]CCC)([O]C(=O)c1cccc(F)c1F)[O][Sn]([CH2]CCC)([CH2]CCC)[O]C(=O)c1cccc(F)c1F | 88.5% (active)
O=C1c2c(F)c(F)c(F)c(F)c2SC2=Nc3cccc4cccc(c34)N12 | -14.5% (inactive)
Cc1ccc(N=Nc2c(O)n(C)c(=O)n(C)c2=O)cc1C | 3.95% (inactive)
COc1ccc2c(c1)C(=O)C1CCC(=O)N1C2c1ccc2c(c1)OCO2 (stereo not given) | 5.9% (inactive)
CN(C)CCC(=O)c1ccc(C(=O)CCN(C)C)cc1 | -14.8% (inactive)
CCN(CC)C(=S)N/N=C/c1ccccn1 | 89.2% (active)
C[N+](C)(CCOc1ccccc1)Cc1ccccc1 | 26.8% (inactive)
COc1cc2cccc(NC(=O)c3cc(OC)c(OC)c(OC)c3Br)c2cc1OC | 19.6% (inactive)
C/C=C1\CN2CCc3c([nH]c4ccccc34)C2C=C1CCO (stereo not given) | -13.2% (inactive)
Cc1nc2c(SCc3ccccc3)ncnc2o1 | 22.8% (inactive)
COC(=O)NC(Cc1ccccc1)NC(=O)OC(C)(C)C (stereo not given) | -0.95% (inactive)
CN1CCN(C2=NCCO2)CC1 | 32% (inactive)
c1ccc2c(c1)C1C3c4ccccc4C1C1C2C31 | 2.6% (inactive)
c1ccc(C2(c3ccccc3)Oc3ccccc3O2)cc1 | -37.5% (inactive)
CCc1ccc(C(=O)CN2CCCc3ccccc32)cc1 | -17.2% (inactive)
COC(=O)c1ccc2c(c1)nnn2C(C)=O | -21.9% (inactive)

SMILES | growth inhibition
COc1ccc(C2=NN(C(C)=O)c3nc4ccccc4nc3O2)cc1 | -5.9% (inactive)
N#CCCNc1ccc2c(c1)Cc1ccccc1-2 | -14.2% (inactive)
CCOC(=O)c1cnc2cc3c(cc2c1Nc1cccc(C(F)(F)F)c1)OCO3 | -6.45% (inactive)
CN(C)c1ccc(/C=N\NC(=S)NN2CCN(NC(=S)N/N=C\c3ccc(N(C)C)cc3)CC2)cc1 | 4.85% (inactive)
CN(C)c1ccc(/C=C2N=C(/C=C\c3ccccc3)OC\2=O)cc1 | 0.25% (inactive)
Cc1cc(O)c2c(c1)C(=O)C=CC2=O | 4.15% (inactive)
Cc1ccc(S(=O)(=O)N/N=C/C(O)C(O)C(O)C(O)CO)cc1 (stereo not given) | -34.1% (inactive)
COP(=O)(O)OP(=O)(O)OC | 6.35% (inactive)
O=C(Nc1cc2c(cc1[N+](=O)[O-])-c1c(F)cccc1C2)C(F)(F)F | -14.2% (inactive)
CCN1CCCC(SC(=O)C(O)(c2ccccc2)c2ccccc2)C1 (stereo not given) | -15.2% (inactive)
CC1(C)CCc2cc3c(cc2O1)OC(C)(C)CC3=O | 22.4% (inactive)
CC1CC(c2ccccc2)S(=O)(=O)O1 (stereo not given) | -12.2% (inactive)
O=C1c2ccccc2C(=O)N1CC1CC(S(=O)(=O)c2ccccc2)=NO1 (stereo not given) | -0.4% (inactive)
CC(=C/C=C/C=C(C)\C=C\C=C(\C)C(=O)O)/C=C/C=C(/C)C(=O)O | 7.75% (inactive)
Cc1cnc2cc(Cl)ccc2c1NCCN(CC(C)C)CC(C)C | -22.5% (inactive)
C1CSCCSCSCCS1 | 30.7% (inactive)
O=S(O)CCCCCSSSCCCCCS(=O)O | -10.4% (inactive)
CC(=O)CC(C)=NCCCCN=C(C)CC(C)=O | 5.35% (inactive)
COc1cc2c(cc1OC)C1=NN(c3ccccc3)C(=O)C1CC2 (stereo not given) | -7.2% (inactive)
Cc1ccc(Cl)cc1NC(=S)N(C)C | 3.75% (inactive)
